Results reported in PubChem BioAssay (Tox21).
Records with an inconclusive call do not appear. Activity calls are given as the source filed them. Calls come from the whole dose curve.
% is set by controls: 0 for no effect and ±100 for the full control effect.

These molecules were tested against Thyrotropin receptor (Homo sapiens) (UniProt P16473) (assay: qHTS assay to identify small molecule agonists of the thyroid stimulating hormone receptor (TSHR) signaling pathway (AID 1224843; note: nearly all actives have a fitted effect of over 45% in size)). Conditions: TSHR-HEK293 cells, cAMP HTRF, agonist mode, 30 min; series mostly up to 92.4 µM; activation: at the top concentration.
Sequence of Thyrotropin receptor (Homo sapiens) (P16473 whole entry, looked up): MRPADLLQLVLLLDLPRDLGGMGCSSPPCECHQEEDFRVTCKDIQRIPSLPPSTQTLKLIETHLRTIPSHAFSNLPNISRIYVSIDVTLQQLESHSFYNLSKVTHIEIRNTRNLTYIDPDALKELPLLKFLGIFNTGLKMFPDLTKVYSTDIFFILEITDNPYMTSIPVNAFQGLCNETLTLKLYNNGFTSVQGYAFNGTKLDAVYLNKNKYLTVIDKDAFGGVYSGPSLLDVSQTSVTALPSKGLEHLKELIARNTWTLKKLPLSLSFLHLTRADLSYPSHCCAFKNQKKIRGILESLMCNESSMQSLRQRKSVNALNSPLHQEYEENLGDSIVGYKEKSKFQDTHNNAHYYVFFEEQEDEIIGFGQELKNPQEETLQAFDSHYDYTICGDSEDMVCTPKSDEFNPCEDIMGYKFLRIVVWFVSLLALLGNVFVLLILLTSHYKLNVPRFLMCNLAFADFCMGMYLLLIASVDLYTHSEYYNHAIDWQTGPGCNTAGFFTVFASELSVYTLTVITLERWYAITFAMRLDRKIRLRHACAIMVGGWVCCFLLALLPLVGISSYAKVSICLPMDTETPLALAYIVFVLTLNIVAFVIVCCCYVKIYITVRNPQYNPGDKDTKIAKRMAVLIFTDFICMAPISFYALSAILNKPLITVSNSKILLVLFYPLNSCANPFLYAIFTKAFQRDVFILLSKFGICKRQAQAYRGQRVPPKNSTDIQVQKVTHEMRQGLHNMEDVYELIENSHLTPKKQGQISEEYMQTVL
From the text: National Center for Advancing Translational Sciences [NCATS]
NIH Chemical Genomics Center [NCGC]
U.S. Environmental Protection Agency [EPA]
National Institutes of Environmental Health Sciences [NIEHS]
National Toxicology Program [NTP]
U.S. Food and Drug Administration [FDA]
TSHR is the receptor for thyrotropin (thyroid stimulating hormone or TSH), a member of the glycoprotein hormone family. TSH is released by the anterior pituitary gland and is the main regulator of thyroid gland growth and development. Upon binding circulating thyrotropin, a G-protein signal cascade activates adenylyl cyclase and […] cAMP concentration is increased. cAMP is a key second messenger involved extensively in cellular signal transduction pathways associated with the majority of G-protein coupled receptors (GPCRs). The activation of these GPCRs by neurotransmitters, lipids, nucleotides, peptides and hormones results in the activation or the inhibition of plasma membrane-bound adenylate cyclase through heterotrimeric G-proteins. A cell-based TSHR assay was used to screen the Tox21 10K library for compounds that can modulate TSHR in agonist mode.
Tox21 Assay Protocol Summary:
TSHR-Hek293 cells were dispensed at 800 cells/4uL/well in 1536-well white plates using a Multidrop dispenser. […] The plates were incubated at room temperature for 30 min. 2.5 ul/well of cAMP-d2 and 2.5ul/well of anti-cAMP-cryptate was added respectively into the assay plates using a Flying Reagent Dispenser. After 1 hr incubation at room temperature, the fluorescence intensity in the plates was measured using an Envision plate reader. Each test compound was measured at 15 concentrations and in triplicates.
In the case of `CC(C)NCC(O)c1ccc([N+](=O)[O-])cc1` (stereo not given), the “activation” value is reported as 1.92% [at 42.5 µM] (inactive).
In the case of `CCN[C@H](C)Cc1cccc(C(F)(F)F)c1`, the “activation” value is reported as 6.36% (inactive).
`O=C(Cl)C(Cl)(Cl)Cl` was tested, and the “activation” value was 2.94% (inactive).
With `C=C(Cl)CCl` the “activation” value was -2.93% (inactive).
For `CNC(=O)NC(O)C(Cl)(Cl)Cl` (stereo not given), the “activation” value was 1.96% [at 42.5 µM] (inactive).
`CCOP(=S)(OCC)SCCl` was tested, and the “activation” value was -23.3% (inactive).
In the case of `C=C(C)[C@H]1CN[C@H](C(=O)O)[C@H]1CC(=O)O`, the “activation” value is reported as 2.56% [at 42.5 µM] (inactive).
For `C=C1CC[C@@]2(O)[C@H]3Cc4ccc(O)c5c4[C@@]2(CCN3CC2CC2)[C@H]1O5`, the “activation” value was -1.01% [at 42.5 µM] (inactive).
For `c1ccc2c(c1)CCNC2`, the “activation” value was -0.955% (inactive).
With `O=C(Cl)OCc1ccccc1` the “activation” value was 0.438% (inactive).
With `CC(C)[N+](C)(CCC(C(N)=O)(c1ccccc1)c1ccccc1)C(C)C` the “activation” value was -4.69% [at 42.5 µM] (inactive).
For `CON(C)C(=O)Nc1ccc(Br)c(Cl)c1`, the “activation” value was 16.7% (inactive).
`CCOC(=O)CC(SP(=S)(OC)OC)C(=O)OCC` (stereo not given) was tested, and the Potency was “inactive”.
With `CCOC(=O)C(SP(=S)(OC)OC)c1ccccc1` (stereo not given) the “activation” value was 1.1% (inactive).
With `CCC1(c2cccc(O)c2)CCCCN(C)C1` (stereo not given) the “activation” value was 2.01% [at 42.5 µM] (inactive).
For `CC(C)c1ccc(O)cc1`, the “activation” value was 12.5% (inactive).
`CC[C@H](O)C(C[C@H](C)N(C)C)(c1ccccc1)c1ccccc1` was tested, and the “activation” value was -4.83% (inactive).
In the case of `CCCC(C)(COC(N)=O)COC(N)=O`, the “activation” value is reported as -6.72% (inactive).
In the case of `CNC(=O)Oc1ccccc1C(C)C`, the “activation” value is reported as -11.1% (inactive).
In the case of `CCOC1Oc2ccc(OS(C)(=O)=O)cc2C1(C)C` (stereo not given), the “activation” value is reported as -0.131% (inactive).
`CON(C)C(=O)Nc1ccc(Br)cc1` was tested, and the “activation” value was 2.28% (inactive).
`NCCOS(=O)(=O)O` was tested, and the “activation” value was -4.71% (inactive).
For `ClCCN1CCCC1`, the “activation” value was 2.32% [at 42.5 µM] (inactive).
For `C=CC=O`, the “activation” value was 16.9% (inactive).
`CC(=O)OCC1=C(C(=O)O)N2C(=O)[C@@H](N)[C@H]2SC1` was tested, and the activation was 9.8% [at 19 µM] (inactive).
In the case of `COP(=O)(OC)O/C(C)=C/C(=O)N(C)C`, the “activation” value is reported as -1.25% (inactive).
In the case of `CCCOc1nn(C(=O)NS(=O)(=O)c2ccccc2C(=O)OC)c(=O)n1C`, the “activation” value is reported as -2.61% (inactive).
`Cl/C=C/CCl` was tested, and the “activation” value was 2.35% (inactive).
`COC1=CC(=O)O[C@@H](/C=C/c2ccccc2)C1` was tested, and the “activation” value was -18.7% (inactive).
`C=CCc1cc(OC)c2c(c1)OCO2` was tested, and the “activation” value was -17.7% (inactive).
For `CN(C)C(=O)Oc1cc(OC(=O)N(C)C)cc(C(O)CNC(C)(C)C)c1` (stereo not given), the “activation” value was -0.157% [at 42.5 µM] (inactive).
For `CCC1(CC)C(=O)C=CNC1=O`, the “activation” value was -0.569% [at 42.5 µM] (inactive).
With `O=C(NC(=O)c1c(F)cccc1F)Nc1cc(Cl)c(F)c(Cl)c1F` the “activation” value was -19.4% (inactive).
With `CC(Cc1ccccc1)NCCn1cnc2c1c(=O)n(C)c(=O)n2C` (stereo not given) the “activation” value was -5.37% (inactive).
`O=C(O)C(F)(F)C(F)(F)C(F)(F)C(F)(F)C(F)(F)C(F)(F)F` was tested, and the “activation” value was 20.3% (inactive).
`CCCN1CCC[C@@H]2Cc3nc(N)ncc3C[C@H]21` was tested, and the “activation” value was 9.17% [at 42.5 µM] (inactive).
`O=C(CCl)NCO` was tested, and the “activation” value was -11.6% (inactive).
With `Cc1ccc(Cl)c(O)c1` the “activation” value was -2.92% [at 42.5 µM] (inactive).
`CC[C@H](N)c1ccccc1` was tested, and the “activation” value was 0.118% (inactive).
For `C(COCC1CO1)OCC1CO1` (stereo not given), the “activation” value was -28.5% (inactive).
